# Assay outcomes deposited in PubChem by National Center for Advancing Translational Sciences (NCATS).
# KB-3-1 tox = kills parental KB-3-1 adenocarcinoma cells; KB-3-1 viability, CellTiter-Glo ATP luminescence, 72 h; Potency, µM (highest dose often 46.1 µM), usual class: cytotoxic; hit rate 1.4% among 400,000; also: % is scaled to controls: 0 for no effect and ±100 for the full control effect; nearly all actives have a fitted effect of over 60% in size
#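 Multi-concentration cytotoxicity screen in KB-3-1 cells grown in DMEM lacking phenol red with 10% FBS. After 72 h at 37 °C with compound, ATP-dependent luminescence was recorded.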
# HepG2 viability = counter-screen for TGF-b inhibitors: cytotoxicity in HepG2 cells. HepG2 CAGA-GFP viability, ATP luminescence, 18 h. Potency, µM (series often up to 46.1 µM), for inactives: at the highest dose activity change, negative = cytotoxicity, actives largely listed as cytotoxic. hit rate 0.76% among 410,000
#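 CellTiter-Glo luminescence gave cytotoxicity after 18 hours at 37 degrees C. The cells were HepG2 CAGA-GFP in 1% FBS DMEM, stimulated with 500 pg/mL TGF-beta after compound addition. %Activity was normalised to no-cell wells (complete cell-killing) and DMSO (no toxicity), and curves were fitted and classified.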
# ATXN2 expr inh = ATXN2 expression inhibition. HEK-293 ATXN2-luciferase reporter, luminescence, 24 h. AID 1745845. Potency, µM (doses to about 57 µM), for the others: at the highest dose activity change, negative = inhibition, hits mostly inhibitors. hit rate 0.72% among 360,000; also: % is scaled to controls: 0 for no effect and ±100 for the full control effect; nearly all actives have a fitted effect of over 55% in size
#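 qHTS (up to 57 uM final) was run with 24 h compound exposure of reporter cells at 37 °C. Each well was multiplexed: SteadyGlo luminescence measured ATXN2-luciferase expression after a fluorogenic Gly-Phe-AFC viability readout (25 uM final).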
# ATXN viability = viability counter-screen for ATXN expression inhibitors; S2 cells (HEK-293 line with an ATXN2-luciferase reporter) viability, CellTiter-Fluor protease fluorescence, 24 h; Potency, µM (series often up to 56.7 µM), most hits filed as cytotoxic; hit rate 0.49% among 400,000; AID 651635; also: nearly all actives have a fitted effect of over 40% in size
# TGFb inhibitor = blocks TGF-b signaling; hit rate 1.2% among 410,000; Potency, µM (titrated, usually from 46.1 µM), inactives show at the highest dose activity, negative = inhibition, most hits filed as inhibitors; HepG2 CAGA-GFP TGF-b/SMAD3 reporter, GFP fluorescence, 18 h; TGF-beta stimulated, 500 pg/mL final; also: % is scaled to controls: 0 for no effect and ±100 for the full control effect; nearly all actives have a fitted effect of over 65% in size
#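 Inhibition of TGF-beta-driven CAGA-GFP reporter expression in HEPG2 cells is measured by cellular GFP fluorescence after 18 h stimulation with 500 pg/mL recombinant TGF-beta in 1% FBS medium at 37 degrees C.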
# KB-V1 cytotox = KB-V1 MDR subline cytotoxicity; KB-V1 MDR cells viability, CellTiter-Glo, 72 h; Potency, µM (highest dose often 46.1 µM), most hits filed as cytotoxic; hit rate 3.4% among 400,000; AID 1347076; also: % is scaled to controls: 0 for no effect and ±100 for the full control effect; nearly all actives have a fitted effect of over 60% in size
#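 Following 72 h at 37 degrees C with compound, KB-V1 cell viability was read by CellTiter-Glo luminescence, medium being phenol-red-free DMEM plus 10% FBS; concentration-response parameters came from normalized, curve-fitted qHTS data.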
# The depositor's hits bear a star; i = inactive; ? = inconclusive; / = no result given. Compounds with a hit are over-represented: about 5.9% of the library has one in this group of screens. Calls follow the shape of the dose curve; as a rule, active = well fitted curve in the direction sought with a large enough effect; inconclusive = small, poorly fitted or top-dose-only effect, or another doubt; inactive = no such curve, though single readings can be large; an effect the other way counts as inactive or inconclusive. Potency is read from the fitted curve at half-maximal effect.
SMILES,KB-3-1 tox,HepG2 viability,ATXN2 expr inh,ATXN viability,TGFb inhibitor,KB-V1 cytotox
O=C(CCc1ccccc1)N1CCCN(C(=O)CCc2ccccc2)CC1,i,3%,0%,i,7%,21µM*
N/C(=N\OC(=O)c1ccccc1Cl)c1ccccn1,?,-61%,16µM*,i,3%,i
COc1cc(OC)cc(C2=Cc3ccccc3C(CC(C)=O)N2c2ccc(-c3cncnc3)cc2)c1 (centres undefined),23µM*,/,4%,i,/,?
O=C(CSc1ccccc1)N1CCN(c2ccccn2)CC1,i,-10%,21%,i,-1%,i
Cc1cc2cc(CCNC(=O)c3ccc(C)c([N+](=O)[O-])c3)c(=O)[nH]c2cc1C,i,0%,-19%,?,-1%,6.5µM*
COc1ccc(C(=O)Nc2ccc3c4c(cccc24)CC3)cc1,i,0%,26%,?,-5%,13µM*
CC(CSc1nnnn1-c1ccccc1)Cn1c(N2CCCC2)nc2c1c(=O)[nH]c(=O)n2C (centres undefined),i,-6%,14%,i,-3%,2.3µM*
Cn1cc(C(=O)O)c(=O)c2cc(S(=O)(=O)N3CCCCC3)ccc21,i,-77%,/,/,1%,i
CC(C)(C)c1cnnn1-c1ccc(C(=O)CCl)cc1,?,-16%,-30%,?,6%,23µM*
Cc1ccc(-n2nc3c(=O)n(CCCC(=O)NC(C)c4ccccc4)nc(C)c3c2C)cc1 (centres undefined),/,-31%,/,/,-10%,/
CC(C)C1C(=O)N(Cc2cn(Cc3ccco3)nn2)CCS(=O)(=O)N1Cc1ccc(-c2ccc(Cl)c(Cl)c2)cc1 (centres undefined),i,-42%,0%,?,?,13µM*
CCC[C@H]1COCCS(=O)(=O)N1Cc1ccc(F)cc1,i,55%,/,/,29%,?
Cc1cc(C)nc(SCC(=O)NC2=NN=C(c3ccc(Br)cc3)CS2)n1,?,-15%,?,32µM*,-2%,i
Cc1cccc2sc(N(CCCN(C)C)C(=O)c3ccco3)nc12,?,0%,?,i,0%,i
O=C(Nc1ccc(Cl)c(-c2nc3ccccc3[nH]2)c1)c1ccc2c(c1)OCO2,?,-13%,7%,i,-50%,i
CCc1sc2nc(SCC(=O)Nc3cc(C)on3)n(-c3cccc(OC)c3)c(=O)c2c1C,i,-28%,?,?,-20%,1.6µM*
CN(Cc1ccon1)C(=O)c1cnn(-c2nccc(-c3ccc4c(c3)OCO4)n2)c1C1CC1,/,/,/,i,/,/
CNC(=O)C1(C(F)(F)F)C/C(=C/CCO)CCCO1 (centres undefined),/,5%,/,/,-4%,/
CCCCNC(=O)C[C@@H]1C[C@@]2(C(=O)OC)CC(C)(C)CC=C2N(Cc2ccc3c(c2)OCO3)C1=O,i,/,/,/,/,?
Cc1cc2c(cc1S(=O)(=O)Nc1cccc(C(F)(F)F)c1)OCCN2C,/,-49%,/,/,3.5µM*,/
Cc1c(C(=O)Nc2cccc(Cl)c2)oc2ccc(S(=O)(=O)N3CCC4(CC3)OCCO4)cc12,?,0%,-21%,i,1%,4.1µM*
O=C(Nc1ccc(F)c(F)c1)c1cc(S(=O)(=O)NC2CCCC2)ccc1F,/,-16%,/,/,?,/
C=C(C)CSc1cc(C)nc2c(-c3ccccc3)c(C)nn12,?,-16%,/,i,-22%,6.5µM*
COc1ccc(CN2CCC2(C)C(=O)Nc2cccc(NS(C)(=O)=O)c2)c2ccccc12 (centres undefined),?,-14%,?,i,?,2.9µM*
CCN(C(=O)CSc1nc2ccccc2nc1Cc1cccc(OC)c1)c1cccc(C)c1,i,-10%,/,/,16µM*,i
SMILES,KB-3-1 tox,HepG2 viability,ATXN2 expr inh,ATXN viability,TGFb inhibitor,KB-V1 cytotox
O=C1C2C(c3ccccc3)CC=CC2[C@H](c2ccc3ccccc3c2)N1Cc1ccccc1 (some centres undefined),?,-8%,0%,?,1%,i
COc1ccc(NS(=O)(=O)c2cc(NC(=O)c3ccco3)ccc2N2CCCCC2)cc1,21µM*,-30%,-31%,i,-12%,i
O=C(NCCCN1CCOCC1)c1ccc(Sc2ccc(F)cc2)c([N+](=O)[O-])c1,i,-11%,3%,i,-4%,23µM*
CC(=O)Nc1ccc(-c2ccnc3c2CC(C(=O)Nc2cccc(OC(F)(F)F)c2)O3)cc1 (centres undefined),?,-23%,?,?,?,?
Cc1ccc(-c2nc3n(n2)Cc2ccccc2-3)cc1,i,-54%,-33%,i,-24%,?
O=C(Nc1ccc(-c2nc3ccccc3[nH]2)cc1)c1ccc2c(c1)OCO2,i,8.9µM*,-28%,?,7.9µM*,i
CC(=O)N1N=C2c3ccccc3CCC2C1c1cccs1 (centres undefined),i,-28%,0%,i,?,i
CCCC(=O)OC1=C(C(C)=O)N(Cc2ccccc2)S(=O)(=O)c2ccccc21,i,-10%,10%,i,14%,?
COc1ccc(NS(=O)(=O)c2cc(C)ccc2C)cc1,7.3µM*,-7%,-12%,i,-13%,i
O=C(N1CCN(c2ccccn2)CC1)N1c2ccccc2Sc2ccccc21,0.58µM*,-23%,38%,i,?,1.8µM*
COc1ccccc1/C=C/c1nc2ccccc2[nH]1,i,8.9µM*,/,/,0%,i
Cc1cccc(-n2c(SCC(=O)Nc3ccc(C)c(C)c3)nc3n[nH]c(C)c3c2=N)c1,/,-26%,/,/,?,/
COCc1c(C(=O)Nc2ccc(C)c(S(=O)(=O)N3CCOCC3)c2)oc2ccccc12,?,-6%,25%,i,?,4.6µM*
CCc1ccc(C(=O)C[N+]2(C)CCOCC2)cc1,i,-18%,/,/,15%,i
CCC(O)CNC(=O)c1cnn(-c2ncc3c(n2)-c2ccc(OC)cc2CC3)c1C1CC1 (centres undefined),/,/,/,i,/,/
CCCn1c(N2CCN(Cc3ccc(Cl)cc3)CC2)nc2ccccc21,i,-38%,/,?,16µM*,?
O=C1C2C3CCC(C3)C2C(=O)N1c1ccc(OS(=O)(=O)c2ccccc2)cc1 (centres undefined),?,-17%,22%,i,-23%,9.2µM*
Cc1cc(C)c2sc(N(CCCN(C)C)C(=O)c3ccc(S(=O)(=O)N(C)Cc4ccccc4)cc3)nc2c1,?,-114%,?,/,?,21µM*
